Screens deposited in PubChem by National Center for Advancing Translational Sciences (NCATS).
This is a sample that favours compounds with a hit; in the whole collection about 3.8% have one here.
Nrf2 activator: qHTS of Nrf2 Activators; AREc32 ARE-luciferase reporter (MCF7-derived line), luminescence, 24 h; Potency, µM (top dose mostly 46.1 µM), hits mostly activators; hit rate 0.31% among 410,000; further: nearly all actives have a fitted effect of over 65% in size
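AREc32 cells carrying an ARE-driven firefly luciferase reporter were seeded at 1000 cells/well in OPTI-MEM with 5% FBS, then exposed to compound for 24 hr at 37 deg C. Luminescence was read with Steady-Glo after 30 min at RT.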
A549 viability: Nrf2 qHTS screen for inhibitors: counterscreen for cytotoxicity; A549 ARE-Fluc cells, CellTiter-Fluor viability, 18-24 h; hit rate 0.16% among 390,000; AID 504648, 2011; Potency, µM (doses to about 46 µM), actives largely listed as inhibitors
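Cytotoxicity counterscreen: CellTiter-Fluor fluorescence was measured in A549 ARE_Fluc cells after 18-24 h of compound exposure in a concentration series. The subsequent BugLite luminescent read reports ARE-luciferase activity.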
mIDH1 inhibitor: qHTS for Inhibitors of mutant isocitrate dehydrogenase 1 (IDH1): qHTS. Isocitrate dehydrogenase [NADP] cytoplasmic (Homo sapiens), O75874. IDH1-R132H enzyme, NADPH consumption, diaphorase/resazurin fluorescence. Potency, µM (highest dose often 76.6 µM), most hits filed as inhibitors. hit rate 0.093% among 390,000. AID 602179, 2012; further: nearly all actives have a fitted effect of over 65% in size
Target sequence (O75874 whole entry R132H, stated change not applied): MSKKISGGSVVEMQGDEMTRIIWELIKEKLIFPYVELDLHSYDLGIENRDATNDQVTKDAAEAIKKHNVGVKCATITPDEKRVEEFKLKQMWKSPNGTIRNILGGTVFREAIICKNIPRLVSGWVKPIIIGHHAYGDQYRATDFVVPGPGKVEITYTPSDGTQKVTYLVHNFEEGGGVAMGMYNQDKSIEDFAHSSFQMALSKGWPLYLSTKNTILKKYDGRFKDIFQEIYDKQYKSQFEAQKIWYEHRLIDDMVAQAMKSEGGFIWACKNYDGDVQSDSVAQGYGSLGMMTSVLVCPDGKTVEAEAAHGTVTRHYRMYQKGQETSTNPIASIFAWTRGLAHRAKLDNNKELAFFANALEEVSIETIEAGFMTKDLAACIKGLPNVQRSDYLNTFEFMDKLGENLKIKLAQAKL
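IDH1-R132H (0.5 ug/mL) preincubated 30 min with compound, then NADPH (0.016 mM) and alpha-KG (2 mM) added; 80 min at RT, pH 7.5. Remaining NADPH coupled via diaphorase/resazurin to fluorescence (540/590 nm); concentration-response curves normalized to no-enzyme control.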
Nrf2 inh: Nrf2 qHTS screen for inhibitors; Potency, µM (doses to about 46 µM), most hits filed as inhibitors; hit rate 2.1% among 360,000; A549 ARE-Fluc reporter, luciferase luminescence, 18-24 h; further: nearly all actives have a fitted effect of over 60% in size
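In this cell-based qHTS, ARE-driven firefly luciferase in A549 cells reports Nrf2 activity; the luminescent signal after BugLite lysis is the measured value, with a prior CellTiter-Fluor read for cell health.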
ELG1 repair inh: qHTS screen for small molecules that inhibit ELG1-dependent DNA repair in human embryonic kidney (HEK293T) cells expressing luciferase-tagged ELG1. AID 504467, 2011. hit rate 2.3% among 330,000. HEK293T ELG1-luciferase reporter, luminescence, 16 h; DNA damage induced by 5-fluorouridine. Potency, µM (highest dose often 46.1 µM), most hits filed as inhibitors; further: nearly all actives have a fitted effect of over 55% in size
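DMSO vehicle served as the neutral condition. Each well held 2,000 cells given 5-fluorouridine plus compound; after 16 hr at 37 °C/5% CO2, ONE-Glo was added and luciferase measured 30 min later.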
Each line names hits and unclear results; the compound was inactive in the other large screens. The call rests on the fitted dose curve; in most records, active means well fitted curve in the direction sought with a large enough effect; inconclusive means small, poorly fitted or top-dose-only effect, or another doubt; inactive means no such curve, though single readings can be large; an effect the other way counts as inactive or inconclusive.

CCCCc1nc(NCCNC(=O)c2ccccc2)c(C#N)c2c1CSC(C)(C)C2	A549 viability inconclusive, ELG1 repair inh inconclusive (no result: Nrf2 inh)
Cc1cc(C)n(-c2ccc(C(=O)Nc3ccc(C)c(S(=O)(=O)N(C)C)c3)cc2)n1	A549 viability inconclusive, Nrf2 inh 18µM, ELG1 repair inh 18µM
COc1cc(-c2nn3c(C4CCCCC4)nnc3s2)cc(OC)c1OC	ELG1 repair inh 5.8µM
CC(/C=N/NC(=O)c1cccs1)=C\c1ccco1	Nrf2 activator 14.1µM, Nrf2 inh inconclusive, ELG1 repair inh inconclusive
Cc1c(Cl)cccc1NC(=O)c1cc(-c2ccco2)on1	Nrf2 activator 13µM, Nrf2 inh inconclusive, ELG1 repair inh inconclusive
COc1cccc(CN2CC(C(=O)NCCc3ccc(C)s3)CCC2=O)c1 (stereo not given)	none
COc1ccc(/C=N/NC(=O)c2ccc(N)cc2)cc1Cn1cc([N+](=O)[O-])cn1	ELG1 repair inh inconclusive
Cc1ccc(C)c(Nc2c([N+](=O)[O-])c(=O)oc3ccccc23)c1	Nrf2 inh inconclusive, ELG1 repair inh 21µM
Cc1ccc(N2CCN(C(=O)c3nn(C)c4c3CSc3ccccc3-4)CC2C)cc1 (stereo not given)	none (no result: ELG1 repair inh)
CC(C)(C)c1ccccc1Nc1nc(C#N)nc(NC2CCCC2)n1	Nrf2 inh inconclusive (no result: Nrf2 activator, mIDH1 inhibitor, ELG1 repair inh)
O=C(c1cc2c(s1)-c1ccccc1S(=O)(=O)C2)N1CCN(Cc2ccccc2)CC1	Nrf2 inh 18µM, ELG1 repair inh 13µM
CC1CCN(S(=O)(=O)c2ccc3c(c2)C(=NO)c2cc(S(=O)(=O)N4CCC(C)CC4)ccc2-3)CC1	A549 viability 5.2µM, Nrf2 inh 4.1µM, ELG1 repair inh 5.2µM
O=C(Nc1ccc(-c2cn3ccsc3n2)cc1)c1ccc(F)c(S(=O)(=O)N2CCOCC2)c1	Nrf2 inh inconclusive, ELG1 repair inh 16µM
CCOC(=O)N1CCc2c(sc3c2c(=O)n(Cc2ccccc2)c(=O)n3CC(=O)Nc2ccc(F)cc2)C1	Nrf2 inh inconclusive (no result: ELG1 repair inh)
COc1ccc([N+](=O)[O-])cc1NC(=O)C(C)OC(=O)/C=C/c1ccco1 (stereo not given)	Nrf2 activator 13µM
O=C(O)c1sccc1Oc1ccc(NS(=O)(=O)c2ccccc2)cc1	none
COC(=O)c1[nH]c2cccc(OC)c2c1NC(=O)CCN1CCSCC1	none
CCOC(=O)N1C/C(=C\c2ccccc2)C(=O)/C(=C/c2ccccc2)C1	Nrf2 activator 11µM, ELG1 repair inh inconclusive
COc1cccc(OC)c1C(=O)Nn1c(C2CCC2)nc2ccccc2c1=O	none (no result: Nrf2 inh)
Cc1ccc(-c2nn(CC(=O)Nc3cccc(C(F)(F)F)c3)c(=O)c3ccccc23)cc1	Nrf2 inh inconclusive (no result: ELG1 repair inh)
CCOC(=O)c1nc(N2CCN(C(=O)OCC)CC2)c2c3c(sc2n1)CCCC3	Nrf2 inh 26µM, ELG1 repair inh inconclusive
Cc1ccc(OCCN2CCN(C(=O)CCC(=O)Nc3nnc(C(C)C)s3)CC2)cc1	A549 viability inconclusive, Nrf2 inh 12µM
Cc1nn2c(NCc3ccccn3)c3c(nc2c1-c1ccccc1)CCC3	Nrf2 inh inconclusive, ELG1 repair inh 10µM
CN(c1ccc(C(=O)Nc2ccc(F)cc2F)cc1)S(=O)(=O)c1ccccc1	Nrf2 inh inconclusive, ELG1 repair inh 15µM
CCOCCOC(=O)c1[nH]c2c(c1C)C(=O)CC(c1ccc(OC)c(OC)c1)C2 (stereo not given)	Nrf2 inh 21µM, ELG1 repair inh inconclusive
C/C(Cl)=C\Cn1c(O)c(N=NC(N)=S)c2cc(Br)ccc21	none
Cc1ccc(/C(N)=N/OC(=O)c2cccc(F)c2)cc1	Nrf2 activator 11µM, ELG1 repair inh inconclusive (no result: Nrf2 inh)
CC(=O)c1c(C)[nH]c(C(=O)NC2CCSc3ccccc32)c1C (stereo not given)	Nrf2 inh inconclusive, ELG1 repair inh 5.8µM
CCOC(=O)/C(=C/c1c(C)n(C)c2ccc([N+](=O)[O-])cc12)C(C)=O	Nrf2 activator inconclusive, ELG1 repair inh 13µM
CC(=O)c1ccc(NC(=O)c2ccc(-c3nc(CSc4ccccc4)c(C)o3)cc2)cc1	Nrf2 inh 10µM (no result: ELG1 repair inh)
O=C1CC(/C=C/c2ccncc2)=Nc2ccccc2N1	ELG1 repair inh 18.3µM
CCOC(=O)C(=CNc1ccc(NC2=NCC(C)S2)cc1)C(=O)OCC (stereo not given)	Nrf2 inh inconclusive, ELG1 repair inh 6.5µM
CC(=O)c1ccc(N2CCN(C(=O)c3cn(C)c(=O)c4c3c3ccccc3n4C)CC2)cc1	none (no result: ELG1 repair inh)
